Pol beta inh = qHTS Assay for Inhibitors of DNA Polymerase Beta | P06746 | 340,000 tested, 1.3% active | Potency, µM (top dose mostly 114 µM), inactives show at the top dose activity change, negative = inhibition, hits mostly inhibitors | Pol beta primer extension/strand displacement, fluorescence kinetic; further: on the % scale 0 is the no-effect control and ±100 the full control effect
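Human Pol beta at 10 nM; strand-displacement substrate 50 nM final. Compound exposure 15 min at room temperature before start, reaction 10 min at room temperature.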
POLI inh = qHTS for Inhibitors of Polymerase Iota. DNA polymerase iota (Homo sapiens), Q9UNA4. Pol iota fluorescent replication assay, 10 min. Potency, µM (series often up to 115 µM), inactives show at the highest dose activity, negative = inhibition, hits mostly inhibitors. 390,000 tested, 1% active
Target sequence (Q9UNA4 whole entry, looked up): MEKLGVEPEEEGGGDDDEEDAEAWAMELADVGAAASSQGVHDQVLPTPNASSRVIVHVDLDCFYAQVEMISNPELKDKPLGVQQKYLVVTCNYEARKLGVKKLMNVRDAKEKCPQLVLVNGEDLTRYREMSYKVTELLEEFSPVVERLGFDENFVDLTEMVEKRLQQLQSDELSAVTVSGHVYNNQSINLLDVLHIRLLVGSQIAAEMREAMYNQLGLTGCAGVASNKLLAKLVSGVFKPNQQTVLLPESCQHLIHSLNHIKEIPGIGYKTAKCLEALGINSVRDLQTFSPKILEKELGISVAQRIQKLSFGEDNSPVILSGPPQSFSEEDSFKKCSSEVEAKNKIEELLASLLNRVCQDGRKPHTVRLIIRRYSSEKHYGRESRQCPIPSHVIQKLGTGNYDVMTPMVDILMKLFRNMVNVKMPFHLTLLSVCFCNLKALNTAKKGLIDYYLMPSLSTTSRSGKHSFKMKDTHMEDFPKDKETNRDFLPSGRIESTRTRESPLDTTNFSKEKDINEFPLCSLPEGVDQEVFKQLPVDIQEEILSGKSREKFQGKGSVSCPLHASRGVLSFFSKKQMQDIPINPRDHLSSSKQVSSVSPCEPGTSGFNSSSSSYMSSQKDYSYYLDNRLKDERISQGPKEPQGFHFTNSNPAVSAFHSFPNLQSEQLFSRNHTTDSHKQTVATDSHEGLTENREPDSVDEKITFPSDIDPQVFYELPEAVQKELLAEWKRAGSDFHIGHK
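Fluorescent replication assay read twice, at 0 min and 10 min after adding 50 nM (final) substrate. Enzyme (10 nM) and compounds were first incubated 15 min at room temperature; enzyme-free buffer wells were negative controls.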
POLH inh = qHTS for Inhibitors of Polymerase Eta | AID 588591, 2011 | Potency, µM (doses to about 114 µM), for the others: top-dose activity change, negative = inhibition, usual class: inhibitors | 390,000 tested, 1.2% active | recombinant Pol eta, fluorescent DNA replication assay; further: on the % scale 0 is the no-effect control and ±100 the full control effect
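Fluorescent replication assay: 50 nM final substrate added after a 15 min room-temperature compound preincubation with 10 nM enzyme. Signal taken at 0 min and again at 10 min.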
Pol kappa inh = qHTS for Inhibitors of Polymerase Kappa; Potency, µM (series often up to 107 µM), for inactives: at the top dose activity, negative = inhibition, actives largely listed as inhibitors; purified Pol kappa, fluorescent DNA synthesis assay, 10 min; 400,000 tested, 0.53% active; DNA polymerase kappa (Homo sapiens), Q9UBT6; further: on the % scale 0 is the no-effect control and ±100 the full control effect
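Enzyme at 10 nM met test compounds for 15 min at room temperature. Substrate addition (50 nM final) began the reaction, which was monitored by fluorescence at 0 and 10 min.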
WRN inhibitor = qHTS for Inhibitors of WRN Helicase. Bifunctional 3'-5' exonuclease/ATP-dependent helicase WRN (Homo sapiens), Q14191. WRN helicase unwinding, fluorescent forked duplex, kinetic. Potency, µM (highest dose often 114 µM), inactives show at the highest dose activity change, negative = inhibition, usual class: inhibitors. 360,000 tested, 0.46% active. AID 651768, 2012; further: on the % scale 0 is the no-effect control and ±100 the full control effect; nearly all actives have a fitted effect of over 55% in size
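WRN at 20 nM final was preincubated with compound for 15 min at room temperature; reaction started with 100 nM forked duplex oligonucleotide carrying fluorophore and quencher plus 2 mM ATP (final). Unwinding followed kinetically by red fluorescence (ex 525/em 598 nm).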
FEN1 inh = qHTS Assay for the Inhibitors of Human Flap endonuclease 1 (FEN1) | 390,000 tested, 0.35% active | Recombinant FEN1 flap cleavage, fluorescence, 15 min | AID 588795, 2011 | P39748 | Potency, µM (top dose mostly 114 µM), inactives show at the highest dose activity change, negative = inhibition, most hits filed as inhibitors; further: on the % scale 0 is the no-effect control and ±100 the full control effect; nearly all actives have a fitted effect of over 65% in size
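Recombinant FEN1 (10 nM) was preincubated with pin-transferred compounds for 15 min at room temperature, then flap DNA substrate (50 nM final) was added. Plates were read at 0 and 15 min, and normalized concentration–response data were fitted to a four-parameter Hill equation.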
Numbers without * were called inactive; ! = not confirmed by another sample; [ ] = dose if it differs, or a comment. Hits are enriched below; roughly 2.4% of the tested compounds scored in any of these assays. The call rests on the fitted dose curve; in most records, active means well fitted curve in the direction sought with a large enough effect; inconclusive means small, poorly fitted or top-dose-only effect, or another doubt; inactive means no such curve, though single readings can be large; an effect the other way counts as inactive or inconclusive. Potency means the concentration at half of the fitted maximal effect.

For COCCN=c1scc(-c2cccs2)n1/N=C/c1ccc(O)c(O)c1O the results were Pol beta inh 4.5µM*, POLI inh inconclusive, POLH inh inconclusive, Pol kappa inh inconclusive, WRN inhibitor -36%[57.1 µM] and FEN1 inh inconclusive.
Screening Cc1ccc(S(=O)(=O)NCc2ccncc2)cc1 returned Pol beta inh 4%, POLI inh 3%, POLH inh -12%, Pol kappa inh 7%, WRN inhibitor 3% and FEN1 inh 4%.
Screening COc1ccc2[nH]cc(CCNc3ncncc3-c3ccccc3C)c2c1 returned Pol kappa inh -1%[60.1 µM].
COc1ccc([C@]23Cc4cc(C#N)ccc4C(O2)C2=C(CC4(CCCCC4)OC2=O)O3)cc1 was read as Pol beta inh -25%[22.9 µM].
CC(C)CCn1c(=O)c2sccc2n2c(CCCC(=O)NC(C)c3ccccc3)nnc12 (configuration not stated) was read as Pol beta inh 0%, POLI inh 20%, POLH inh 10%, Pol kappa inh 1% and FEN1 inh 3%.
Screening COC(=O)CSc1nc(SC)nc2c1sc1nc(-c3ccco3)c3c(c12)CC(C)(C)OC3 returned POLI inh 45%, POLH inh -6%, Pol kappa inh -8%, WRN inhibitor 3% and FEN1 inh -9%.
CC(C)CCNC(=O)Cn1c(SCc2cccc(F)c2)nc2ccncc21 was read as POLI inh -13%, Pol kappa inh -7% and FEN1 inh -13%.
`Cc1ccc(NC(=O)CSc2nc(-c3cccs3)nc3cc(=O)[nH]n23)cc1` gave Pol beta inh 32µM*, POLI inh inconclusive, POLH inh 79µM*, Pol kappa inh -34% and FEN1 inh -14%.
O=C(NC(=S)Nc1ccccc1Cl)c1ccco1 was read as Pol beta inh -3%, POLI inh 20%, POLH inh 3%, Pol kappa inh -24%, WRN inhibitor -8% and FEN1 inh -4%.
Screening Cc1ccc(CC(Cc2nc3ccccc3[nH]2)c2nc3ccccc3[nH]2)cc1 (configuration not stated) returned Pol kappa inh -6%[19.4 µM].
Screening CC(=O)N1CCN(c2nc(-c3ccco3)c3c(c2C#N)CC(C)(C)SC3)CC1 returned Pol beta inh -3%, POLI inh 1%, POLH inh inconclusive, Pol kappa inh -17%, WRN inhibitor -25% and FEN1 inh 0%.
Screening CC1(C)C(=O)Nc2ccccc2N1C(=O)COC(=O)c1cc(S(=O)(=O)N2CCOCC2)ccc1F returned Pol beta inh 40µM*, POLI inh 40µM*, POLH inh inconclusive, Pol kappa inh inconclusive, WRN inhibitor -15% and FEN1 inh 4%.
For C#CCn1cc(/C=C2\NC(=O)NC2=O)c2ccccc21 the results were Pol beta inh 35µM*, POLI inh inconclusive, POLH inh inconclusive, Pol kappa inh inconclusive, WRN inhibitor inconclusive and FEN1 inh -31%.
Oc1ccccc1/C=N/n1c(-c2ccccc2)n[nH]c1=S was read as Pol beta inh -3%, POLI inh 149%, POLH inh -16%, Pol kappa inh -13%, WRN inhibitor -7% and FEN1 inh 6%.
COc1ccccc1NC(=O)c1ccc(NC(=O)CSc2nc(N)cc(=O)[nH]2)cc1 was read as POLI inh -14%, POLH inh 3%, Pol kappa inh -7%, WRN inhibitor -2% and FEN1 inh 20%.
For CC1=NN(c2ccc(Br)cc2)C(=O)/C1=C/c1ccc(-c2ccccc2C(=O)O)o1 the results were Pol beta inh 0%, POLI inh inconclusive, POLH inh 79µM*, Pol kappa inh -10%, WRN inhibitor -23%[11.6 µM] and FEN1 inh inconclusive.
Screening CCc1ccc(NC(=O)C2CCN(c3nnc(-n4c(C)ccc4C)s3)CC2)cc1 returned Pol beta inh 1%, POLI inh -2%, Pol kappa inh -11% and FEN1 inh 7%.
`COCCn1c(=O)c(-c2ccc(F)cc2)nc2cnc(N(C)C)nc21` gave Pol kappa inh -5%[60.1 µM].
`COc1ccc(NC(=O)c2cc3ccccc3o2)c(OC)c1` gave Pol beta inh 1%, POLI inh -13%, POLH inh -4%, Pol kappa inh -2%[60.1 µM] and FEN1 inh 6%.
`CN(C)c1ccc(/C=C2\CCC/C(=C\c3ccccc3)C2=O)cc1` gave Pol beta inh 0%, POLI inh inconclusive, POLH inh inconclusive, Pol kappa inh 1%, WRN inhibitor 50µM* and FEN1 inh -20%.
Screening CCCNc1c(F)c(F)c2c(C)c3ccccc3nc2c1F returned Pol beta inh -12%, POLI inh 7.9µM*, POLH inh -8%, Pol kappa inh 79µM*, WRN inhibitor inconclusive and FEN1 inh -15%.
Screening O=C(NCc1ccco1)c1ccccc1F returned Pol beta inh inconclusive, POLI inh inconclusive, POLH inh 22µM*, Pol kappa inh -29%, WRN inhibitor -23%[57.1 µM] and FEN1 inh -17%.
Nc1nc(-c2cc(O)ccc2[N+](=O)[O-])cc(-c2ccccc2)c1[N+](=O)[O-] was read as Pol beta inh -9%, POLI inh inconclusive, POLH inh 89µM*, Pol kappa inh -5%, WRN inhibitor -13%[11.6 µM] and FEN1 inh inconclusive.
Screening O=S(=O)(c1ccc(Cl)c(NC(=S)N/N=C/c2ccc(O)cc2)c1)N1CCOCC1 returned Pol beta inh 19%, POLI inh -7%, POLH inh -16%, Pol kappa inh -7%, WRN inhibitor -29% and FEN1 inh 1%.
CCC(C)Oc1ccc(/C=C/c2[nH]c(=O)[nH]c(=O)c2[N+](=O)[O-])cc1OC (configuration not stated) was read as Pol beta inh 4%, POLI inh inconclusive, POLH inh -20%, Pol kappa inh -4%, WRN inhibitor 4% and FEN1 inh -3%.
For COc1ccc(NC(=O)/C(C#N)=C\c2ccc(Br)o2)cc1 the results were Pol beta inh inconclusive, POLI inh 10µM*, POLH inh inconclusive, Pol kappa inh 79µM*, WRN inhibitor inconclusive and FEN1 inh -34%.
Screening COc1ccc(S(=O)(=O)N(CC(=O)O)c2ccccc2)cc1 returned Pol beta inh 15%, POLI inh 100µM*, POLH inh -6%, Pol kappa inh -24%, WRN inhibitor -8%[57.1 µM] and FEN1 inh -4%.

Compound activity deposited in PubChem by National Center for Advancing Translational Sciences (NCATS).
